Screens as filed in PubChem BioAssay.
LASV entry inh: Lassa virus entry inhibition. hit rate 1.2% among 300,000. AID 540256. Potency, µM (series often up to 37.9 µM), for the others: at the top dose activity change, negative = inhibition, most hits filed as inhibitors. Lassa virus pseudotype entry inhibition, cell reporter; calls by dose curve; tested in HEK293 cells; further: potency means the concentration at half of the fitted maximal effect; on the % scale 0 is the no-effect control and ±100 the full control effect; nearly all actives have a fitted effect of over 50% in size
SARS PLpro yeast: blocks SARS-CoV papain-like protease in a yeast assay; Potency, µM (highest dose often 32.9 µM), for the others: at the highest dose activity, positive = growth rescue, most hits filed as activators; AID 485353; S. cerevisiae expressing SARS-CoV PLpro, growth rescue; hit rate 0.19% among 330,000; calls by dose curve; further: potency means the concentration at half of the fitted maximal effect; 0% is about no effect; nearly all actives have a fitted effect of over 55% in size
HCV inhibitor: inhibitors of hepatitis C virus infection. Huh7.5.1 HCVcc-Cre infection, luciferase reporter, 44 h. Potency, µM (top dose mostly 41.8 µM), without a hit: at the highest dose activity change, negative = inhibition, usual class: inhibitors. hit rate 3.4% among 340,000. AID 651820; active means well fitted inhibition curve with a large enough effect; inconclusive means small, poorly fitted or top-dose-only effect, or another doubt; inactive means no such curve, though single readings can be large or run the other way; further: potency means the concentration at half of the fitted maximal effect; on the % scale 0 is the no-effect control and ±100 the full control effect
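Luciferase read-out (15 sec integration) after a 15 min room-temperature substrate step quantifies HCVcc-Cre infection. Cells, 1,000 per well, had compound added 4 h post-plating, then virus at ~0.5 moi, and were cultured 44 h.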
HCMV antiviral: inhibitors of human cytomegalovirus; HFF cells, HCMV-luciferase reporter, 72 h; stronger effect = lower value; activity change, negative = inhibition, % at 57.5 µM; hit rate 4.5% among 410,000; in the data active means activity change below about -60%; inconclusive means no clear call, values can overlap the other calls; inactive means above about -39%; further: on the % scale 0 is the no-effect control and ±100 the full control effect
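After 16 h attachment at 37C, HFF cells received test compound and HCMV-luciferase (1 PFU/cell); reporter luminescence read 72 h later, data normalized against buffer-only and known inhibitor Salinomycin.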
MARV entry inh: inhibitors of Marburg virus binding or cell entry; Marburg virus pseudotyped entry inhibition, cell reporter; Potency, µM (top dose mostly 37.8 µM), for inactives: at the highest dose activity change, negative = inhibition, usual class: inhibitors; hit rate 1.8% among 300,000; calls by dose curve; tested in HEK293 cells; further: potency means the concentration at half of the fitted maximal effect; on the % scale 0 is the no-effect control and ±100 the full control effect
FMDV inh: foot and mouth disease virus antiviral activity. hit rate 1.2% among 410,000. Potency, µM (top dose mostly 57.9 µM), without a hit: at the highest dose activity change, negative = inhibition, usual class: inhibitors. AID 1159524. FMDV antiviral cell-based qHTS; calls by dose curve; tested in HEK293T cells; further: read-out not given here; potency means the concentration at half of the fitted maximal effect; on the % scale 0 is the no-effect control and ±100 the full control effect; nearly all actives have a fitted effect of over 45% in size
* = called active by the depositor; ? = inconclusive; · = not tested or not shown; [ ] = another dose, or the depositor's remark. Rows were chosen to be rich in hits. Some 8% of all compounds tested hit in one or more screens of this group.

SMILES	LASV entry inh	SARS PLpro yeast	HCV inhibitor	HCMV antiviral	MARV entry inh	FMDV inh
CO[C@H]1[C@H](NC(=O)c2ccsc2)c2ccccc2C12CCN(Cc1cccc3ncccc13)CC2	·	·	·	·	·	-17%
Cc1[nH]c2ccccc2c1C(=O)CCl	·	2%	?	?	·	25µM*
CCOc1cc(CNc2ccc3c(c2)OCCO3)cc(Br)c1OCC	-22%	-8%	2µM*	-86*	?	32µM*
CN(/N=C/c1ccc(O)cc1O)c1ncc(C(F)(F)F)cc1Cl	·	-3%	-28%	-74*	·	-23%
COc1cc(/C=N/Nc2ccc(S(N)(=O)=O)cc2)cc(OC)c1OC	?	0%	10µM*	4	?	28µM*
CC1CN(c2ccc([N+](=O)[O-])c(NCCOc3ccccc3)c2)CCN1 (stereo not given)	26%[46.1 µM]	0%	10µM*	39	?	7%
Cc1ccc(-c2nnc(Oc3cccc(C)c3)c3ccccc23)cc1	-5%	-14%	-8%	-36	?	-13%
CCC(C)S(=O)(=O)c1oc(-c2cccs2)nc1S(=O)(=O)c1ccccc1 (stereo not given)	?	·	·	-102*	?	28µM*
Cc1ccc2c(c1)cc(C(=O)NCc1ccccc1)n2C	?	4%	8%	-71*	0.63µM*	8%
COc1cccc(C(=O)C2CCCN(Cc3cnn(C(C)C)c3)C2)c1 (stereo not given)	-7%	1%	1%	18	-19%[46.1 µM]	-14%
CC(C)c1ccc(NC(=O)Cn2nnc(C(=O)NCc3ccc(Cl)cc3)c2N)cc1	23%[46.1 µM]	·	·	29	·	0%
Cc1nc(NCC2CCCO2)c2oc3ccccc3c2n1 (stereo not given)	1%	11%	-11%	-15	-13%	-30%
COc1cccc(-c2nnn(CC(=O)N(CC(C)C)C3CCS(=O)(=O)C3)n2)c1 (stereo not given)	-3%[46.1 µM]	-1%	0%	-34	?	4%
COc1ccccc1N1CCN(C(=O)COc2cc(C)cc3oc(=O)cc(C)c23)CC1	·	5%	8.9µM*	9	·	?
CCc1cccc(CC)c1NC(=O)/C(C#N)=C/c1ccccc1C(F)(F)F	?	-81%	11µM*	-103*	?	25µM*
CCOC(=O)c1ccc(NC(=S)N(CCCN2CCN(C)CC2)Cc2cccs2)cc1	·	0%	?	8	?	9%
CCCCNc1nc(NCc2ccccc2)nc2ccccc12	·	·	·	-32	·	?
CCc1ccc(C(=O)c2cn(CC(=O)Nc3ccc(F)cc3)c3ccc(OC)cc3c2=O)cc1	6%[46.1 µM]	·	·	-71*	0%[46.1 µM]	-25%
CCOc1ccc(NS(=O)(=O)c2ccc(C(=O)N(C)Cc3cccc(OC)c3OC)cc2)cc1	?	-6%	13µM*	-31	?	-20%
O=C(C1CCN(S(=O)(=O)c2cccs2)CC1)N1CCCC(C(F)(F)F)C1 (stereo not given)	-2%	?	18%	-98*	2%	-19%
Cn1c(=O)c2c(nc(N/N=C/c3cccs3)n2Cc2ccccc2)n(C)c1=O	?	34%	?	?	-17%	25µM*
Cn1nc(C(F)(F)F)c(-c2cccc(C(F)(F)F)c2)c1NC(=O)c1ccco1	·	-4%	-6%	-71*	·	-22%
Cc1ccc(N2C(=O)/C(=C\c3ccc(C(C)C)cc3)N=C2SC2CCOC2=O)cc1 (stereo not given)	5µM*	-22%	?	-38	6.3µM*	-1%
CNc1nc2cnc(Nc3ccc(F)c(Cl)c3)cc2n1-c1cc(OC)c(OC)c(OC)c1	·	·	·	76	·	·
Nc1nnnn1/N=C/C(Br)=C/c1ccccc1	?	-9%	10µM*	9	5µM*	14µM*
COC(=O)C1=C(C)OC(N)=C(C#N)[C@H]1c1ccc(OC)c(OC)c1OC	·	·	·	·	7%	·
COc1ccc(-n2nnnc2SCC(=O)Nc2ccccc2N2CCOCC2)cc1OC	·	3%	-1%	-35	·	-20%
CCN(CC)S(=O)(=O)c1cccc(C(=O)NCc2ccccc2)c1	-6%	-1%	-1%	-21	-7%[46.1 µM]	9%
